Experimental data published in PubChem BioAssay.
Active and inactive are the calls of the source.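 How the source made its calls, unless noted: active means NADPH fluorescence slope more negative than the mean of all samples by about 3 SD, 99.7% confidence; inactive means the rest.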

Assays:
[1] = inhibitors of TNFa-induced NFkB p65 translocation, primary screen, imaging, HUVEC, MLSMR starter and 10KST1 sets (AID 438;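 active means inhibition above 20% together with a positive visual image hit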;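 further: compound added about 3h40 before a 20 min TNFalpha stimulation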;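 on inhibition: signal is the nuclear over cytoplasmic p65 intensity ratio per well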); conditions: HUVEC TNFa-induced p65 nuclear translocation; cell count: measured here: nuclei count (cytotoxicity indicator), at 2.08 µM; inhibition: at 2 µM, stronger effect = higher value, 0% TNFa-plus-vehicle, 100% no-TNFa wells
[2] = inhibitors of mutant huntingtin aggregation, primary screen, imaging, exon1htt(103Q)mCFP cells, high-content imaging (AID 483;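 active means visual image review flags a hit and inhibition of aggregation exceeds 20%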;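 further: compound exposure lasted 3 days before fixation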;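 on nuclei count: percent of the per-plate median nuclei count of sample wells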); conditions: exon1htt(103Q)mCFP cell line, aggregate imaging, at 2 µM; inhibition of aggregation: stronger effect = higher value; nuclei count: measured here: cell count, toxicity
[3] = inhibitors of E-selectin induction by TNFa, primary screen, imaging, HUVEC, immunofluorescence, MLSMR starter and 10KST1 sets (AID 487;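 active means visually confirmed hit in the image check and inhibition above 20%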;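 on inhibition: signal is fraction of cell area covered by stained E-selectin grains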;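 on nuclei count: 100% = median nuclei count of all wells on the same plate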); conditions: HUVEC TNFalpha-induced E-selectin immunofluorescence imaging, at 2 µM; inhibition: stronger effect = higher value; nuclei count: measured here: cell number, toxicity
[4] = molecular target: Voltage-gated potassium channel subunit beta-2 (Rattus norvegicus) (UniProt P62483); assay: KvBeta enzyme negative modulators, primary screen, biochemical, NADPH fluorescence (AID 622;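 active means fluorescence slope higher than the sample average by over 3 SD, cut at about -0.22 in these data, passing the limit was not always enough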;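 further: slope of raw intensity against log time taken from 70 to 1610 s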); conditions: recombinant KvBeta, 4-cyanobenzaldehyde reduction, at 10 µM, stronger effect = higher value
[5] = molecular target: Voltage-gated potassium channel subunit beta-2 (Rattus norvegicus) (UniProt P62483); assay: KvBeta positive modulators, primary screen, biochemical, NADPH fluorescence (AID 623); conditions: Recombinant KvBeta, NADPH fluorescence decrease slope, 10 min; at 10 µM; stronger effect = lower value;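 further: fluorescence intensity change per second fitted from 20 to 320 s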
[6] = molecular target: Alpha-2C adrenergic receptor (Homo sapiens) (UniProt P18825); assay: modulators of alpha2C/GIRK thallium flux, primary screen, cell-based, HEK293 alpha2C/GIRK1/2 (AID 624;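 active means fluorescence slope after compound addition differing from the mean of all screened samples at 99.7% confidence, in either direction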;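 further: slope of fluorescence ratio to pre-addition baseline per second over 15 to 24 s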); conditions: thallium flux BTC fluorescence, at 10 µM, actives lie on both sides
[7] = inhibitors of Sendai virus-induced IRF3 signaling, primary screen, TLR/RLR signaling modifier project, cell-based, Sendai virus stimulus, luciferase, 10K MLSCN set (AID 602276;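 active means inhibition at or above 50% at 10 µM; inactive means inhibition below 50%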;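 further: firefly luciferase from ISG56 promoter only with Renilla not read in this screen; 0% = Sendai virus plus DMSO and 100% = medium plus DMSO without virus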); conditions: HEK293 RL24 IRF3 luciferase reporter, at 10 µM, stronger effect = higher value
[8] = inhibitors of poly I:C-induced TLR3 signaling, primary screen, cell-based, poly I:C stimulus, luciferase, 10K MLSCN set (AID 602277;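 active means inhibition of the reporter signal at or above 50%; inactive means inhibition below 50%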); conditions: HEK293-TLR3 RL24 IRF3 luciferase reporter, at 10 µM, stronger effect = higher value

Chain of Voltage-gated potassium channel subunit beta-2 (Rattus norvegicus) (P62483 whole entry, looked up): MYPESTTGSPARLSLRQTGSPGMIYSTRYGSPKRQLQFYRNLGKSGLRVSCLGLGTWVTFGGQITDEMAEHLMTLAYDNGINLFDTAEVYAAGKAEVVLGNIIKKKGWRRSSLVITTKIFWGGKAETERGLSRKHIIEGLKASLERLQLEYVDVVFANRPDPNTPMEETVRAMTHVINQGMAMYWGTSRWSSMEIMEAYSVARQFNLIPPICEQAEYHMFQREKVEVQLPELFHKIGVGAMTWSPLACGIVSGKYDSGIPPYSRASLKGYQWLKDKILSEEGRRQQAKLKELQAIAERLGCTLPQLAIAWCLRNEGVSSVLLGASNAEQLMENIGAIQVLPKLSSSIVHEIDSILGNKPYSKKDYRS
Chain of Alpha-2C adrenergic receptor (Homo sapiens) (P18825 whole entry, looked up): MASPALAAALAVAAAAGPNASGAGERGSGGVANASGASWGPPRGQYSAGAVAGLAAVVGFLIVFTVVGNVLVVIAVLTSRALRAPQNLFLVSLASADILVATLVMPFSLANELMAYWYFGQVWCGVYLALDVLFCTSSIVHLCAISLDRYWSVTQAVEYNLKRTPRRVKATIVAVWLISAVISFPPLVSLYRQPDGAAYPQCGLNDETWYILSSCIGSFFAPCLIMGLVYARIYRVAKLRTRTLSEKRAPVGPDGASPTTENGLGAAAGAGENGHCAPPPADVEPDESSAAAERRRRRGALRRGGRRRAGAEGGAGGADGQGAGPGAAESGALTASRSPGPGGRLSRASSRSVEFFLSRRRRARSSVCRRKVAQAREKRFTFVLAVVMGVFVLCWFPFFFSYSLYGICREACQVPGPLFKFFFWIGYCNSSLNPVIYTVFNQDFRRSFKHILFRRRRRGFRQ

| SMILES | cell count [1] | inhibition [1] | inhibition of aggregation [2] | nuclei count [2] [%] | inhibition [3] | nuclei count [3] [%] | fluorescence slope [4] | NADPH fluorescence slope [5] | slope [6] | inhibition [7] | inhibition [8] |
| --- | --- | --- | --- | --- | --- | --- | --- | --- | --- | --- | --- |
| COc1ccc(C2CC(c3ccccc3)Nc3nc(NC(=O)c4cccs4)nn32)cc1 (configuration not stated) | 413 | 1.4% (inactive) | -6.8% (inactive) | 102 | -156% (inactive) | 112 | -0.372 (inactive) | -7.5e-05 (inactive) | 0.00554 (inactive) | 18.4% (inactive) | 25.3% (inactive) |
| O=C(O)C1CCCN1C(=O)c1cccs1 (configuration not stated) | 367 | -18.4% (inactive) | -4.2% (inactive) | 105 | -53% (inactive) | 117 | -0.487 (inactive) | -7.9e-05 (inactive) | 0.00489 (inactive) | 5.87% (inactive) | 10.7% (inactive) |
| COc1c(S(=O)(=O)n2nc(C)cc2C)ccc(Cl)c1Cl | 536 | 11.4% (inactive) | -8.9% (inactive) | 120 | -25.3% (inactive) | 68.4 | -0.434 (inactive) | -7.2e-05 (inactive) | 0.0052 (inactive) | -8.21% (inactive) | 15.5% (inactive) |
| CCOC(=O)c1sc2nc(NC(=O)C(C)(C)C)sc2c1C | 600 | 16.7% (inactive) | -3.3% (inactive) | 112 | -25.6% (inactive) | 104 | -0.496 (inactive) | -2.5e-05 (inactive) | 0.00604 (inactive) | -20.5% (inactive) | -150% (inactive) |
| CC(Sc1nnnn1C)C(=O)Nc1ccc(Oc2ccccc2)cc1 (configuration not stated) | 354 | 0.5% (inactive) | -25.9% (inactive) | 105 | -72.3% (inactive) | 125 | -0.505 (inactive) | -2.8e-05 (inactive) | 0.00778 (inactive) | -8.41% (inactive) | -9.23% (inactive) |
| COC(=O)c1ccccc1NC(=O)c1ccc(COc2ccccc2)o1 | 845 | -8.3% (inactive) | 6.6% (inactive) | 113 | -19.3% (inactive) | 114 | -0.63 (inactive) | -3.5e-05 (inactive) | 0.00572 (inactive) | -25.9% (inactive) | -60.3% (inactive) |
| CCC(=O)OCCn1c(=O)c2cc3c(=O)n(CCOC(=O)CC)c(=O)c3cc2c1=O | 446 | 0% (inactive) | -19% (inactive) | 94.4 | -44.7% (inactive) | 125 | -0.483 (inactive) | 2.7e-05 (inactive) | 0.00378 (inactive) | -12.3% (inactive) | 6.39% (inactive) |
